# Only some compounds are listed: those with a hit (about 10% of all), similar ones and a draw of the others.
# HEK293 tox: kills HEK 293 cells. HEK 293 viability, ATP luminescence (CellTiter-Glo), 48-72 h. Potency, µM (highest dose often 115 µM), for inactives: at the highest dose activity change, negative = cytotoxicity, actives largely listed as inhibitors. 6.6% of 94,000 active. AID 1345083; further: nearly all actives have a fitted effect of over 60% in size
#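 Cytotoxicity was scored by loss of ATP-coupled luminescence (CellTiter-Glo) in HEK 293 cells. Compound treatment ran 48 or 72 hr at 37 degree Celsius, 5% CO2, 95% humidity.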
# 3T3 cytotox: kills NIH 3T3 cells; 4.3% of 94,000 active; Potency, µM (highest dose often 96.7 µM), without a hit: at the top dose activity change, negative = cytotoxicity, most hits filed as inhibitors; AID 1345082; NIH 3T3 viability, CellTiter-Glo ATP luminescence, 48-72 h; further: nearly all actives have a fitted effect of over 55% in size
#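 Mouse fibroblast NIH 3T3 cells, 400 per well, received compound via pintool and were incubated for 48 or 72 hr prior to CellTiter-Glo ATP luminescence measurement.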
# hNpr1 antagonist: human Npr1 receptor antagonism. P16066. HEK293 hNpr1 GloSensor cGMP, ANP-stimulated luminescence. Potency, µM (titrated, usually from 46.3 µM), without a hit: at the highest dose activity change, negative = inhibition, hits mostly inhibitors. 1.6% of 76,000 active; calls by dose curve; further: nearly all actives have a fitted effect of over 60% in size
#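 HEK293 cells stably expressing human Npr1 and cGMP GloSensor pGS-40F, loaded 2 h with 2% GloSensor reagent, given compound 30 min at room temperature. Luminescence read before and 20 min after 0.1 nM hNppA.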
# GPT2 inhibitor: inhibitors of human GPT2 alanine aminotransferase | Q8TD30 | Recombinant GPT2, coupled pyruvate oxidase/HRP Amplex Red fluorescence | Potency, µM (titrated, usually from 57.7 µM), for the others: top-dose activity change, negative = inhibition, hits mostly inhibitors | 0.25% of 100,000 active | AID 1671188; further: nearly all actives have a fitted effect of over 60% in size
# Target sequence (Q8TD30 whole entry, looked up): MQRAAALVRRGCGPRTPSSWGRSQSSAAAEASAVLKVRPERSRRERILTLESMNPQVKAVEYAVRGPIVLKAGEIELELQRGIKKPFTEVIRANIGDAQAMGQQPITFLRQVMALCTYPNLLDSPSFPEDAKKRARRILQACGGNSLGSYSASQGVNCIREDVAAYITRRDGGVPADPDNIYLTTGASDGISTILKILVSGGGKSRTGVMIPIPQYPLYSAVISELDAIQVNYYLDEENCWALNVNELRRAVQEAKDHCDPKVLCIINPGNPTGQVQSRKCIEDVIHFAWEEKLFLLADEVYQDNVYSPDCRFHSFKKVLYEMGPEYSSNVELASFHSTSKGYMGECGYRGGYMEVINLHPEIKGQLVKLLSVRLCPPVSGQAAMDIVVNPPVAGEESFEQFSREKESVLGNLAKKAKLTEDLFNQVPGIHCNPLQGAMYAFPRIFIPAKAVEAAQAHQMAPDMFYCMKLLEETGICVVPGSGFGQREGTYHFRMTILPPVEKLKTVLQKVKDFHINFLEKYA
#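 Fluorescence read-out: pyruvate from GPT2 turnover coupled to pyruvate oxidase, HRP and Amplex Red (0.2mM ThPP, 0.2U/mL PO and HRP, 50uM Amplex final). Substrates 250uM a-KG, 2mM L-alanine; enzyme 10ng/uL; 30 min RT.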
# FLuc inh: blocks purified firefly luciferase enzyme activity; purified P. pyralis luciferase, luminescence, biochemical; P08659; 2.5% of 76,000 active; AID 1347043; Potency, µM (highest dose often 115 µM), most hits filed as inhibitors; further: nearly all actives have a fitted effect of over 65% in size
#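 Luminescence read by CCD imaging after purified firefly luciferase (10nM final) was added to substrate buffer holding 10uM D-luciferin and 10uM ATP, pH 7.5, pre-dosed with compound.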
# The depositor's hits bear a star; i = inactive; u = inconclusive; x = no result shown; [ ] = dose if it differs, or a comment. Unless noted, the call rests on the fitted dose curve; in most records, active means well fitted curve in the direction sought with a large enough effect; inconclusive means small, poorly fitted or top-dose-only effect, or another doubt; inactive means no such curve, though single readings can be large; an effect the other way counts as inactive or inconclusive. On the % scale 0 is the no-effect control and ±100 the full control effect; potency means the concentration at half of the fitted maximal effect.
SMILES,HEK293 tox,3T3 cytotox,hNpr1 antagonist,GPT2 inhibitor,FLuc inh
Cc1ccc(-c2nc(C(=O)NCc3cccc(Br)c3)no2)cc1,u,u,-3.8%,i,u
CC(=O)N1CCN(c2ccc3nnc(C4CC4)n3n2)CC1,-0.2%[172 µM],-14.8%[138 µM],x,x,x
CSc1ccc(-c2cccc(C(=O)NCCN[S+](=O)([O-])c3ccc(C)cc3)c2)cc1,39.8µM*,u,x,i,x
COc1ccc(-c2[nH]nc3ncc(C(=O)NCc4ccc(F)cc4)nc23)c(C)c1,31.6µM*,22.4µM*,-18.7%[70.6 µM],i,i
COCCCn1c(C)cnc1C1CCN(C(=O)Nc2ccc3c(c2)OCCO3)C1 (centres undefined),-6.6%,i,1.7%,-8.4%,44.7µM*
O=C(Nc1cccc(C(F)(F)F)c1)N[C@H]1CO[C@H]2[C@@H]1OC[C@@H]2n1nnnc1-c1ccc2c(c1)OCO2,39.8µM*,31.6µM*,u,i,i
COc1cccc(S(=O)(=O)N2CCCC(c3nc(C(C)C)no3)CCNC(=O)CC2)c1 (centres undefined),i,-5.6%,5.9%,i,i
Cc1ccc(-c2cc(-c3ccncc3)c3cncn3c2)cn1,u,u,0.2%[70.6 µM],1.9%[88.5 µM],i
Cc1ccc(-c2cccc(CN3CCCC(NC(=O)Cc4ccccc4)C3)c2)cc1Cl (centres undefined),i,-3.0%,x,i,x
c1ccc(Nc2cc3c(cn2)CN(Cc2ccccn2)CCN3)cc1,u,u,-9.7%[70.6 µM],-1.3%[88.5 µM],i
O=C(C1CCC1)N1CCC(N2CC(OCC3CC3)C23CCCCC3)CC1 (centres undefined),-6.3%,-18.8%,0.7%,i,i
COc1ccc(-c2cc3nc4c(c(=O)n3[nH]2)CN(C(=O)CCCc2nc3ccccc3s2)CC4)cc1,u,-10.2%,-1.3%,i,i
CC(C)n1cnnc1CC1CCN(S(=O)(=O)c2ccc3c(c2)CCC3)C1 (centres undefined),-12.3%,-22.3%,x,i,x
COc1ccc2c(c1)c(CN1CCCCCCN(C)C(=O)[C@@H]3CCC[C@@H]31)cn2C,35.5µM*,28.2µM*,-13.3%,i,i
O=[S+]([O-])(Nc1cccnc1)c1ccc2c(c1)OCCN(Cc1ccncc1F)C2,-18.4%[172 µM],35.5µM*,0.5%[70.6 µM],i,i
CNC(=O)c1cc(C2CC2)nc2onc(C3CCN(C(=O)COC)C3)c12 (centres undefined),2.1%[172 µM],3.2%[138 µM],x,x,x
O=C(Nc1ccccc1)N[C@H]1CO[C@H]2[C@@H]1OC[C@H]2OC(=O)Nc1ccccc1,u,-32.2%[174 µM],-3.1%[70.6 µM],-3.5%[88.5 µM],44.7µM*
CC(=O)N1CCCN(Cc2nnc(C(=O)N3CCC[C@@H]3c3cccc(F)c3)n2-c2cccnc2)CC1,35.5µM*,22.4µM*,-0.9%,-15.7%,i
Cc1ccc(-c2cc3c(=O)n(CCNC(=O)c4cc(Cl)ccc4F)ccn3n2)c(C)c1,u,-2.2%,-24.6%,-4.1%,u
O=C(c1ccoc1)N1CCC(n2cc(-c3nc(-c4ccccc4)no3)nn2)CC1,u,u,-22.7%,1.5%,u
CN(C)c1cccc(C(=O)NC2CCN(c3cc(-c4cccs4)[nH]n3)C2)c1 (centres undefined),u,u,-21.4%,u,31.6µM*
COc1ccc(C(=O)N2CCN(c3ccnc4ccnn34)CC2)cc1,u,u,x,i,x
COc1cc(Nc2nc(-c3ccccc3F)no2)cc(OC)c1OC,31.6µM*,u,-12.6%,-9.7%,u
CCOC(=O)C[C@@H]1C[C@@H](C(C)C)[C@H](CNC(=O)c2ccc(F)cc2)C=C1C,35.5µM*,u,u,1.3%[88.5 µM],i
CCOC(=O)C1(Cc2cccc(OC)c2)CCCN(C(=O)CCn2ccnc2C)C1 (centres undefined),-28.4%,-16.0%,-0.3%,u,i
SMILES,HEK293 tox,3T3 cytotox,hNpr1 antagonist,GPT2 inhibitor,FLuc inh
CCS(=O)(=O)Nc1ccc(-c2nc(C3CCOC3)no2)cc1 (centres undefined),-13.0%,-16.9%,2.1%,-0.5%,i
Cc1ccc(CC2CCOC3(CCN(C(=O)c4cccc(C#N)c4)CC3)C2)cc1 (centres undefined),50.1µM*,u,u,-13.4%,i
COc1ccccc1-n1c(=O)c(C(=O)N2CCN([S+](=O)([O-])c3cccc(C(F)(F)F)c3)CC2)nc2cccnc21,0.1%,u,x,i,x
CN1CCN(Cc2ccc(Nc3cnc4ccc(-n5ccnc5)nn34)cc2)CC1,50.1µM*,u,-1.1%[70.6 µM],i,u
CC(C)N1CCN(C(=O)c2csc(N3CCN(c4cccc(Cl)c4)CC3)n2)CC1,u,u,-24.9%,-5.9%,i
Cc1ccccc1[S+](=O)([O-])N1CC2(CN(CCOc3ccccc3)C(=O)O2)C1,u,u,-18.5%[70.6 µM],u,i
C[C@](N)(Cc1ccc(O)c(O)c1)C(=O)O,x,x,x,7.94µM*,x
CC(=O)NCCNC[C@@H]1C=C(C)[C@H](Cc2nnc(-c3ccc(C)cc3)o2)C[C@H]1C(C)C,56.2µM*,39.8µM*,-21.3%[70.6 µM],-16.8%[88.5 µM],i
COc1ccc(-c2cc(N3CCCC(NC(=O)c4ccc5cc[nH]c5c4)C3)n[nH]2)cc1 (centres undefined),u,u,u,-19.6%,11.2µM*
Cc1noc2c(NC3CCN(C)CC3)cc(-c3ccc(F)cc3)nc12,63.1µM*,10µM*,0.9%[70.6 µM],5.0%[88.5 µM],i
COc1ccc(CC(=O)NC2CCN(C(=O)c3ccc(-c4ccccc4OC)cc3)CC2)cc1,u,39.8µM*,x,i,x
CC(C)Cn1c(=O)c(C(=O)NCCc2ccccc2)nc2cccnc21,u,u,x,-8.7%,x
O=C(C[C@@H]1CCNC[C@@H]1Cc1cc(-c2ccccc2)on1)N1CCc2ccccc2C1,39.8µM*,31.6µM*,-11.2%[70.6 µM],4.9%[88.5 µM],i
COc1ccc(Nc2ccnc(N3CCCC3C(=O)NCc3ccc(C(F)(F)F)cc3)n2)cc1 (centres undefined),u,-40.5%,x,u,x
CCn1nc(C)c(-c2cc(C(=O)N3CCc4nc5cc(-c6ccccc6)[nH]n5c(=O)c4C3)no2)c1C,3.0%,i,3.2%,i,i
CC1(c2ccccc2)N(Cc2ccccc2F)C(=O)OC12CCN(C(=O)CN1CCOCC1)CC2 (centres undefined),3.7%,22.4µM*,3.1%,-6.9%,i
NC(=O)Cc1c[nH]c2ncc(-c3ccc4c(c3)OCO4)cc12,-11.2%[172 µM],44.7µM*,-4.1%[70.6 µM],-1.5%[88.5 µM],63.1µM*
Cc1ccc(C(=O)N2CCC3(CC2)C(=NC2CCCCC2)NC(=O)N3c2cc(F)cc(F)c2)cc1,-2.7%,31.6µM*,x,-24.8%,x
O=C1NCCCCCCN(Cc2ccncc2)[C@@H]2CN(C(=O)CCc3ccccc3)CC[C@@H]12,-14.5%,-22.0%,-0.3%,-4.1%,i

# High-throughput results as filed in PubChem BioAssay.
